Assay outcomes deposited in PubChem by ICCB-Longwood Screening Facility, Harvard Medical School.
The entries come from a sample that favours hits as a whole.
S aureus helic: blocks Staphylococcus aureus DNA helicase; purified S. aureus helicase, fluorescence unwinding assay; inhibition, % (concentration not given with the values); 120,000 tested, 0.05% active; AID 485395; in the data active = inhibition above about 25%, passing the limit was not always enough
Sa growth 42C: inhibitors of Staphylococcus aureus growth at 42 °C; S. aureus RN4220 growth, OD600, 20 h; stronger effect = lower value; relative growth, % (test concentration not listed); 170,000 tested, 0.53% active; AID 720641;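 active = relative growth at most 50% at the other temperature and 20+ points below 30 °C, or under 10% at both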
Of the large screens only hits and unclear results are named; the others gave an inactive call; ! = not active in a repeat.

CN(C)c1ccc2nc3ccc(=[N+](C)C)cc-3sc2c1	none (no result: S aureus helic)
NNc1ccc(Cl)c(Cl)c1	none
c1ccc(CN2CCCN(Cc3ccccc3)C2c2cccs2)cc1	none
N#C/C(=C/c1ccccc1)c1cccc(C#N)c1	none
CN(Cc1coc(-c2ccccc2)n1)Cc1coc(-c2ccccc2)n1	Sa growth 42C -1.3
O=C(Nc1cccc(F)c1)NC1CCCC1	none
c1cc2cc(C3=NCCN3)ccc2cc1C1=NCCN1	S aureus helic 46
COc1ccc(-c2nnc(SC(C)C(N)=O)o2)cc1 (configuration not stated)	none
CC(C)c1cc(NC(=O)COC(=O)c2ccc3[nH]c4c(c3c2)CCCC4)on1	none
CC1=CC(=O)c2ccccc2C1=O	none (no result: S aureus helic)
CN=c1scc(C)n1/N=C(\C)c1cccc(F)c1	none
COc1ccc(CCC(=O)Nc2ccc3nc(N4CCN(c5ncccn5)CC4)cc(C)c3c2)cc1	none
O=C(O)c1ccc(Nc2ncnc3ccc(Br)cc23)cc1	none
COc1cccc2c(=O)cc(C)[nH]c12	none
CCNC(=O)c1ccc(-n2c(C)ccc2C)cc1	S aureus helic 29
CC1(C)S[C@@H]2[C@H](NC(=O)[C@H](N)c3ccccc3)C(=O)N2[C@H]1C(=O)O	Sa growth 42C -0.9! (no result: S aureus helic)
COC(=O)c1cc2sc(C)cc2n1CC(=O)NCCc1ccccc1	none
O=C(OCc1ccc(F)cc1)c1cc(-c2ccco2)nc2ccccc12	Sa growth 42C 6.6
CCOc1ccc(CCNC(=O)Cn2sc3nc(C)cc(C)c3c2=O)cc1	Sa growth 42C 6.2
O=C(O)CCn1nc(-c2cccs2)oc1=O	none
Cc1ccc(NCC(O)COc2ccc(OCc3ccccc3)cc2)cc1 (configuration not stated)	none (no result: Sa growth 42C)
Nc1nnc2c(Nc3ccccc3)nc3nonc3n12	none
CN(C)c1nc(N)nc(C2CCCN2S(=O)(=O)c2ccc3ccccc3c2)n1 (configuration not stated)	none
CC(C)N(C(=O)CSc1ccccc1C(=O)O)c1ccccc1	none (no result: Sa growth 42C)
Oc1ccc(Cl)cc1Sc1cc(Cl)ccc1O	Sa growth 42C 3.6
O=C(/C=C(\O)c1ccc(Cl)cc1)C(F)(F)F	Sa growth 42C -0.1
CC1=C(C(=O)N(C)C)C(c2ccc(Cl)cc2)NC(=O)N1 (configuration not stated)	none
Cc1sc2nc(CC#N)[nH]c(=O)c2c1C	none
Cc1ccc(NC(=O)c2sc(=S)n3c2[nH]c(=O)c2ccccc23)c(C)c1	Sa growth 42C 4.6 (no result: S aureus helic)
Cc1onc(-c2ccccc2Cl)c1C(=O)N[C@@H]1C(=O)N2[C@@H]1SC(C)(C)[C@@H]2C(=O)O	Sa growth 42C 0.0 (no result: S aureus helic)
Cc1cc(C(C)(C)CC(C)(C)C)ccc1OCCOCC[N+](C)(C)Cc1ccccc1	Sa growth 42C 0.9 (no result: S aureus helic)
Cc1cc(C)[nH]c(=S)n1	none
COC(=O)c1sc(N2CCCC2)c(C#N)c1-c1cccs1	none (no result: S aureus helic)
CCN1C(=O)/C(=N\N2CCN(C)CC2)c2ccccc21	none
O=C1c2[nH]nc(-c3ccccc3O)c2C(c2ccccc2)N1CC1CCCO1 (configuration not stated)	none
CCc1c(C)sc2c1CCN(Cc1ccc(F)cc1)C2c1ccccc1 (configuration not stated)	Sa growth 42C -1.1 (no result: S aureus helic)
O=C(CC(SC1CCCCC1)C(=O)O)c1ccc(Br)cc1 (configuration not stated)	none
CCC(Oc1ccccc1)c1nc(-c2ccc(OC)c(OC)c2)no1 (configuration not stated)	none (no result: Sa growth 42C)
FC(F)(F)c1cc(-c2nsc(N3CCOCC3)n2)cc(C(F)(F)F)c1	none (no result: S aureus helic)
O=C(O)/C=C/C(=O)N1CCOCC1	none
O=C(O)Cc1coc(-c2ccc(F)cc2)n1	none
COc1ccc(C2=Nn3c(nc4sc5c(c4c3=O)CCCC5)SC2)cc1	none (no result: S aureus helic)
N#C[C@@H]1C[C@@](C#N)(C(=O)c2ccccc2)[C@H]2C=Cc3ccccc3N12	Sa growth 42C 5.3
O=c1[nH]c(=S)n(-c2ccccc2)c(O)c1C=Nc1ccc(N2CCOCC2)c(Br)c1	none
Cc1ccc2sc(-c3ccc(N4C(=O)C5CC=CCC5C4=O)cc3)nc2c1 (configuration not stated)	none
COc1cc2ccc3c(CCN(C)C)cc(OC)c(OC)c3c2cc1OC	none
Cc1nc(SCc2ccc(C#N)cc2)c(C#N)c(-c2ccco2)c1C(=O)N(C)C	none
COc1ccc(CC(=O)Nc2c(C)nc3cc(C)ccn3c2=O)cc1	none
N#Cc1c(NC(=O)C(F)(F)F)sc2c1CCCC2	Sa growth 42C -1.0
CCN(C(=O)COc1ccc(Cl)cc1Cl)c1cccc(C)c1	none
CCOc1nc2cccnc2n(Cc2cc(=O)n3ccccc3n2)c1=O	none
Nc1nnc(SCC(O)CO)s1 (configuration not stated)	none
CN1/C(=C/C#N)Sc2ccccc21	none
CCCn1c(NC(=O)C2CCCC2)nc2ccccc21	Sa growth 42C -0.9
CCOC(=O)N1CCN(C(=O)c2cc(-c3cccc(OC)c3)n[nH]2)CC1	none
CCOC(=O)NCCN1C(=O)C2C3C=CC(C3)C2C1=O (configuration not stated)	none
CCOC(=O)c1ccc(Nc2nc3nonc3nc2Nc2cccc(C)c2C)cc1	Sa growth 42C -1.0 (no result: S aureus helic)
O=C(Oc1ccc(Cl)cc1)c1cc(-c2ccc3c(c2)OCCO3)on1	none (no result: S aureus helic)
COc1cc(C(=O)N=C2C(C)=CC(=O)C=C2C)cc(OC)c1OC	Sa growth 42C -0.6
CCOC(=O)CC(N)=S	none
COc1ccccc1C(=O)Nc1nc2ccccc2n1CCOc1ccccc1	Sa growth 42C 1.0
Cc1cc(C)c(NC(=O)c2cn3c4c(c(N5CCN(C)CC5)c(F)cc4c2=O)OCC3C)c(C)c1 (configuration not stated)	none
NC1=NC(=O)C(c2ccccc2Cl)S1 (configuration not stated)	none
CCC1CCc2[nH]c(=S)c(C#N)c(C(F)(F)F)c2C1 (configuration not stated)	Sa growth 42C 8.0
Cc1cc(Br)ccc1NC(=O)c1ccccn1	none
O=C(NC1CCCCNC1=O)c1cnn(-c2ccccc2)c1C(F)(F)F (configuration not stated)	none (no result: S aureus helic)
Cc1ccc(Cc2c[nH]c(=S)s2)cc1	Sa growth 42C 23
Cc1nn(C)c(C)c1Sc1ccc(Br)cc1	none
Cc1oc2c(c1C(=O)N1CCc3ccccc3C1)C(=O)c1ccccc1C2=O	Sa growth 42C 6.5
Cc1cccc(OC(=O)c2cc(-c3ccc4c(c3)OCCO4)on2)c1C	Sa growth 42C 0.1 (no result: S aureus helic)
CCOC(=O)CC(=N)N	S aureus helic 63.0
CCC(C)N1C(=O)S/C(=C/c2ccc(O)c(Cl)c2)C1=O (configuration not stated)	Sa growth 42C -0.6
CCOC(=O)N1CCN(C(=O)CCN2c3ccccc3Sc3ccccc32)CC1	none
CCCCSc1nc2c(c(C(F)(F)F)c1C#N)CCC2	none
CC(C)CN(CC(C)C)C(=O)CSc1nnc(-c2cccc(Cl)c2)n1N	none
CN1C(=O)CC(C(=O)Nc2ccc(C(=O)O)cc2)SC1=Nc1ccc(Cl)cc1 (configuration not stated)	none (no result: S aureus helic)
N#Cc1c(Cl)cccc1-n1ccnc1	none
C=CCSc1ncc2c(=S)[nH]c(=S)[nH]c2n1	Sa growth 42C 0.0 (no result: S aureus helic)
CC1SC(=S)N(CCCC(=O)O)C1=O (configuration not stated)	none
CC1(C)S[C@@H]2[C@H](NC(=O)C(C(=O)O)c3ccccc3)C(=O)N2[C@H]1C(=O)O (some centres not stated)	Sa growth 42C 0.0 (no result: S aureus helic)
COc1cc(-c2nc3ccc(Cl)cn3c2NC(C)(C)C)ccc1O	none
CC(=O)N1C(c2ccccc2)SC(C)(C)C1C(=O)O (configuration not stated)	none (no result: S aureus helic)
C=CCn1c(O)c(N=O)c2ccccc21	none
CCCCN(CC)C(=O)Nc1cn(C)c(=O)c2ccccc12	none
